Assay outcomes deposited in PubChem BioAssay by several laboratories.
Rtt109 Vps75: C. albicans Rtt109 histone acetyltransferase inhibition; actives 0.16% (n = 330,000); purified Rtt109/Vps75, ThioGlo CoA-SH fluorescence, 4 h; Q5AAJ8; inhibition, % at 34.9 µM;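 active = inhibition of at least 50% in every replicate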
PRMT1 inh: inhibitors of human PRMT1; actives 1.3% (n = 370,000); recombinant PRMT1, activity-based probe fluorescence polarization; Q99873; inhibition, % at 2.79 µM;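 active = inhibition above about 21% made by adding two undisclosed values, limit read from the data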
Target sequence (Q99873 whole entry, looked up): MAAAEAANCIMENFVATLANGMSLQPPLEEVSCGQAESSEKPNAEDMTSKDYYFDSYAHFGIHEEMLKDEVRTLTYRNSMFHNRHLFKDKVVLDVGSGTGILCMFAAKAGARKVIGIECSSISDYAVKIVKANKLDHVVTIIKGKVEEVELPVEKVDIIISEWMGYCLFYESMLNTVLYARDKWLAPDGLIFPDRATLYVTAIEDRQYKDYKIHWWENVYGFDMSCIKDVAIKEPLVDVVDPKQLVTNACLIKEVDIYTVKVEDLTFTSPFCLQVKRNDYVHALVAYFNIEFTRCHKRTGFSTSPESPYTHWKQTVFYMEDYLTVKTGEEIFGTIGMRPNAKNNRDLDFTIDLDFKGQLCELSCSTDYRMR
ABHD5 PLIN5 PPI: blocks binding of human ABHD5 to perilipin-5; Q00G26+Q8WTS1; Split G. princeps luciferase complementation, luminescence, 4 h; inhibition, % at 4 µM; actives 0.78% (n = 360,000); AID 602281;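 active = inhibition above the mean inhibition across every tested compound plus 3 SD, cut at about 22% in these data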;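 also: 0% = DMSO only wells and the 100% control is not disclosed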
rCAG RNA binder: molecules binding r(CAG) RNA repeats | r(CAG) RNA repeat, TO-PRO-1 dye displacement fluorescence | actives 1.3% (n = 370,000) | inhibition, % at 3 µM;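 active = inhibition above the plate cutoff, the mean of all test compounds on that plate plus 3 SD, cut at about 35% in these data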;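 also: 0% = DMSO alone and 100% = 100 µM mitoxantrone as full dye displacement; higher means more dye released from RNA so lower well fluorescence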
ALR H2O2 inh: blocks human ALR sulfhydryl oxidase activity. inhibition, % (no concentration beside the values). purified ALR, DTT oxidation, H2O2 HRP-luminol luminescence. P55789. actives 3.8% (n = 290,000);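 active = mean replicate inhibition above about 79%, with every replicate also reaching it, limit read from the data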
Target sequence (P55789 whole entry, looked up): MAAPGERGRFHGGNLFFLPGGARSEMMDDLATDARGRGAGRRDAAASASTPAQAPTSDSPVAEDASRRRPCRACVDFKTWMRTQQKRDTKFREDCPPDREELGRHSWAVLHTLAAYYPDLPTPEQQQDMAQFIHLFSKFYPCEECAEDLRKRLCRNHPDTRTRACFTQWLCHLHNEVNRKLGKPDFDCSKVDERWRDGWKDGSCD
LANA-H2B inh: blocks KSHV LANA binding to histone H2A/H2B; Q9QR71; inhibition, % (concentration not given with the values); actives 0.6% (n = 320,000); cell-free LANA-H2A/H2B peptide, fluorescence polarization; AID 2629; in the data active = inhibition mostly above about 10%, no sharp cut-off; inactive = mostly below about 6.7%
Active calls of the source: *. The list is not random: actives were taken first. Their share in the collection is about 5.9%.

Screening Nn1c(SCc2cccc3ccccc23)nnc1-c1cc(-c2ccc(Cl)cc2)n[nH]1 returned PRMT1 inh 1 and rCAG RNA binder 7.
Screening CCCC1CCC2(CC1)CCC2OC(=S)NCc1cccc(OC)c1 (stereo not given) returned PRMT1 inh 5.
`CC(NC(=O)CSC1=NCCS1)c1ccccc1` (stereo not given) gave Rtt109 Vps75 -8, PRMT1 inh 3, ABHD5 PLIN5 PPI 6, rCAG RNA binder 1, ALR H2O2 inh -2 and LANA-H2B inh 5.
Cc1ccc(S(=O)(=O)N(C)/N=C/c2ccc(N(C)C)cc2)cc1 was read as Rtt109 Vps75 0, PRMT1 inh 3, ABHD5 PLIN5 PPI 2, rCAG RNA binder -4, ALR H2O2 inh 99* and LANA-H2B inh 1.
O=C(NC1CCCC1)C(c1ccccc1)n1c(-c2cccc3ccccc23)nc2ccccc21 (stereo not given) was read as PRMT1 inh -1, ABHD5 PLIN5 PPI 5 and rCAG RNA binder 5.
Cc1ccccc1-c1nc(CS(=O)CC(=O)NCc2ccccn2)c(C)o1 (stereo not given) was read as Rtt109 Vps75 2, PRMT1 inh 3, ABHD5 PLIN5 PPI 0, rCAG RNA binder 5, ALR H2O2 inh 98* and LANA-H2B inh 4.
For CCN(CC)c1ccc(NC(=O)c2ccco2)c(C)c1 the results were Rtt109 Vps75 6, PRMT1 inh 0, ABHD5 PLIN5 PPI -5, rCAG RNA binder 0, ALR H2O2 inh 99* and LANA-H2B inh -1.
Cc1ccc2cccc(NC(=S)NC(=O)c3ccccc3)c2n1 was read as Rtt109 Vps75 -9, PRMT1 inh -3, ABHD5 PLIN5 PPI 4, rCAG RNA binder 11, ALR H2O2 inh -4 and LANA-H2B inh 1.
Screening Cc1noc(C)c1S(=O)(=O)NCCN1CCN(c2ccccc2)CC1 returned Rtt109 Vps75 0, PRMT1 inh 1, ABHD5 PLIN5 PPI -3, rCAG RNA binder 0, ALR H2O2 inh 86* and LANA-H2B inh -3.
`Cc1ccc(NC(=O)C(C)SCc2nc3sc(C)c(C)c3c(=O)[nH]2)nc1` (stereo not given) gave Rtt109 Vps75 0, PRMT1 inh 1, ABHD5 PLIN5 PPI -4, rCAG RNA binder 4, ALR H2O2 inh 99* and LANA-H2B inh -1.
`Cc1ccc(OCCn2cc(/C(N)=N/O)c3ccccc32)cc1C` gave Rtt109 Vps75 -5, PRMT1 inh -2, ABHD5 PLIN5 PPI 2, rCAG RNA binder 1, ALR H2O2 inh 78* and LANA-H2B inh 1.
Screening C[C@H]1[C@@H](NC(=O)c2ccc(O)cc2)CC[C@@]23CCCN2C(=O)CCC[C@@H]13 returned PRMT1 inh -3.
Screening CCN(C[C@H]1N[C@@](Cc2ccccc2)(C(=O)OC)[C@H]2C(=O)N(Cc3ccccc3)C(=O)[C@@H]12)S(=O)(=O)c1ccc(C(C)(C)C)cc1 returned Rtt109 Vps75 -2, PRMT1 inh 1, ABHD5 PLIN5 PPI 2, rCAG RNA binder 5, ALR H2O2 inh 1 and LANA-H2B inh 67*.
Nc1c(C=C2C=CC(=O)C=C2)c(=O)nc2sc(CC(=O)N3CCCC3)nn12 was read as Rtt109 Vps75 7, PRMT1 inh 4, ABHD5 PLIN5 PPI 4, rCAG RNA binder 17, ALR H2O2 inh -9 and LANA-H2B inh 6.
For Cc1cc(C(C)(C)CC(C)(C)C)ccc1OCCOCC[N+](C)(C)Cc1ccccc1 the results were Rtt109 Vps75 56*, PRMT1 inh 0, ABHD5 PLIN5 PPI 14, rCAG RNA binder 10, ALR H2O2 inh -4 and LANA-H2B inh 6.
For Cc1noc(C)c1NC(=O)N1C[C@H](O)COC[C@H]2O[C@@H](CC(=O)NCC3CCCCC3)CC[C@@H]21 the results were PRMT1 inh 8, ABHD5 PLIN5 PPI -4 and rCAG RNA binder 0.
Screening Cc1nc(N)sc1-c1csc(Nc2ccccn2)n1 returned Rtt109 Vps75 -8, PRMT1 inh 23*, ABHD5 PLIN5 PPI -18 and rCAG RNA binder 20.
For CCCNC(=O)c1c(C)cc(=O)oc1C the results were Rtt109 Vps75 -6, PRMT1 inh -4, ABHD5 PLIN5 PPI 1, rCAG RNA binder -1, ALR H2O2 inh 36 and LANA-H2B inh -2.
Screening COc1ccc(-c2nc(CS(=O)(=O)CC(=O)NCCc3ccc(C)cc3)c(C)o2)cc1 returned Rtt109 Vps75 -6, PRMT1 inh 3, ABHD5 PLIN5 PPI 0, rCAG RNA binder 2, ALR H2O2 inh -21 and LANA-H2B inh -6.
For CCCCCCCCNS(=O)(=O)CC1NCc2ccccc21 (stereo not given) the results were PRMT1 inh -2 and rCAG RNA binder 5.
Screening COc1cc(NC(=O)Nc2nnc([C@H]3C[C@H](O)[C@@H](CO)O3)s2)cc(OC)c1OC returned PRMT1 inh -5, ABHD5 PLIN5 PPI 1 and rCAG RNA binder 4.
`COc1ccc(C(=O)N2CCCC(Nc3ccc(C)c(C)c3)C2)c(OC)n1` (stereo not given) gave Rtt109 Vps75 0, PRMT1 inh 3, ABHD5 PLIN5 PPI 3, rCAG RNA binder -10, ALR H2O2 inh 83* and LANA-H2B inh -4.
Screening Cc1cc(C)cc(-c2c(C(=O)c3ccccc3)[nH]c(N)c2C(=O)NCCc2c[nH]c3ccccc23)c1 returned PRMT1 inh -4.
`O=C(C[C@H]1CC[C@H](NC(=O)C2CCOCC2)[C@@H](CO)O1)NCc1ccncc1` gave PRMT1 inh 0, ABHD5 PLIN5 PPI -6 and rCAG RNA binder 3.
`COc1cc(/C=C/C(=O)OCC(=O)NCc2ccccc2OC)ccc1O` gave Rtt109 Vps75 3, PRMT1 inh -1, ABHD5 PLIN5 PPI 4, rCAG RNA binder -2, ALR H2O2 inh 84* and LANA-H2B inh -14.
Cc1cccc(CCNC(=O)c2ccc3c(c2)ncn3C2CCCCC2)c1 was read as PRMT1 inh 1 and rCAG RNA binder 0.
`CC(C)C[C@@H](CNCC(=O)[C@H](C)NC(=O)c1[nH]cnc1C(=O)N[C@H](CN)CC(C)C)NC(=O)c1nc[nH]c1C(=O)N[C@@H](C)C(=O)O` gave Rtt109 Vps75 -1, PRMT1 inh 5, ABHD5 PLIN5 PPI 0 and rCAG RNA binder -2.
For CCOC(=O)c1ccc(NC(=O)c2nc[nH]c2C(=O)NC[C@@H](C)O)cc1 the results were PRMT1 inh 0, ABHD5 PLIN5 PPI -7 and rCAG RNA binder 2.
Screening Cc1occc1-c1nnc(SCC(=O)c2ccccc2)n1CC1CCCO1 (stereo not given) returned Rtt109 Vps75 -7, PRMT1 inh 3, ABHD5 PLIN5 PPI 3, rCAG RNA binder 1, ALR H2O2 inh 98* and LANA-H2B inh 2.
For NC(=S)NNc1cc(Cl)cc(Cl)c1 the results were Rtt109 Vps75 -3, PRMT1 inh 18, ABHD5 PLIN5 PPI -16, rCAG RNA binder 3, ALR H2O2 inh 97* and LANA-H2B inh 8.
